High-throughput results deposited in PubChem BioAssay by National Center for Advancing Translational Sciences (NCATS).
In the library only some 0.43% were active in any assay of this set; here they are far more common.
GAA glycogen: qHTS Assay for Inhibitors and Activators of Human alpha-Glucosidase Cleavage of Glycogen; Lysosomal alpha-glucosidase (Homo sapiens), P10253; recombinant GAA, glycogen substrate, Amplex Red glucose oxidase fluorescence; Potency, µM (series often up to 76.4 µM), without a hit: at the highest dose activity change, negative = inhibition, most hits filed as inhibitors; actives 0.38% (n = 300,000); AID 2100, 2009;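 also: potency is read from the fitted curve at half-maximal effect; 0% = full enzyme reaction and -100% = no-enzyme basal signal; the screen sought inhibitors and activators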
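Natural-substrate format: glycogen cleavage by 4 nM human enzyme, glucose read by Amplex Red coupling (Ex 573, Em 610 nm). Normalized to enzyme and no-enzyme controls.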
GLA inh pH 4.5: qHTS Assay for Inhibitors of Human alpha-Galactosidase at pH 4.5 | purified enzyme, 4-MU-alpha-Gal fluorescence, pH 4.5 | activity change, negative = inhibition, % at 105 µM | 230,000 tested, under 10 active;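 also: 0% = full activity with enzyme and -100% = basal without enzyme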
aGal spleen mod: qHTS Assay for Inhibitors and Activators of Human alpha-Galactosidase From Spleen Homogenate | Alpha-galactosidase A (Homo sapiens), P06280 | human spleen homogenate, 4MU-alpha-Gal fluorescence, 40 min | Potency, µM (series often up to 80 µM), inactives show top-dose activity change, negative = inhibition, hits mostly inhibitors | actives 0.008% (n = 240,000);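 also: potency is read from the fitted curve at half-maximal effect; 0% = enzyme with vehicle and -100% = no enzyme basal signal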
Target sequence (P06280 32-429 limits assumed): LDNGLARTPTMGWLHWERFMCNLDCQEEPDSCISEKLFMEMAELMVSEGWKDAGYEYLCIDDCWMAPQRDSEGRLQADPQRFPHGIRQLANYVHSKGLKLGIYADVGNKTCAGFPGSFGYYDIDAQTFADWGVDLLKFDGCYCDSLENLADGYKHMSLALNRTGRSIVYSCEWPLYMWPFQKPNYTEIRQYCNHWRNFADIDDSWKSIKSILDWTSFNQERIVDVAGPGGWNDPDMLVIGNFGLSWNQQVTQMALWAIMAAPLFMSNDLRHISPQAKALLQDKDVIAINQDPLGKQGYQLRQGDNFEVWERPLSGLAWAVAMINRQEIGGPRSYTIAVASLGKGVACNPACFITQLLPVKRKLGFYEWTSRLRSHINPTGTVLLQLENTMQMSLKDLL
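Human spleen homogenate (1 ug) as enzyme source, 4-methylumbelliferyl-alpha-D-galactopyranoside 1 mM final, citrate/phosphate pH 5.0 with 0.01% Tween-20. Compounds 40 min at 37C, NaOH/glycine stop; fluorescence Ex 365/Em 440, Hill-fit AC50.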
N370S GC: qHTS Assay for Inhibitors and Activators of N370S glucocerebrosidase as a Potential Chaperone Treatment of Gaucher Disease; N370S GC spleen homogenate, 4MU-glucoside fluorescence; Potency, µM (series often up to 59.4 µM), inactives show at the highest dose activity change, negative = inhibition, most hits filed as inhibitors; actives 0.092% (n = 330,000); AID 2101, 2009;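 also: potency is read from the fitted curve at half-maximal effect; 0% = full enzyme activity and -100% = no enzyme basal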
GAA spleen mod: qHTS Assay for Inhibitors and Activators of Human alpha-Glucosidase From Spleen Homogenate; human spleen homogenate, 4-MU-alpha-glucoside fluorescence; Potency, µM (titrated, usually from 79.9 µM), inactives show top-dose activity change, negative = inhibition, most hits filed as inhibitors; actives 0.006% (n = 240,000); AID 2112, 2009;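 also: potency is read from the fitted curve at half-maximal effect; 0% = enzyme with vehicle and -100% = no enzyme basal signal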
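Human spleen homogenate (1 ug) incubated with compounds and 1 mM 4-methylumbelliferyl-alpha-D-glucopyranoside in pH 5.0 citrate/phosphate buffer, 37 C, 40 min. Stopped at pH 10; 4-MU fluorescence (Ex 365/Em 440 nm); AC50 by Hill fit.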
GAA inhib: qHTS Assay for Inhibitors of Human alpha-Glucosidase as a Potential Chaperone Treatment of Pompe Disease | purified human GAA, 4-MU-alpha-glucoside fluorescence | Potency, µM (doses to about 76.9 µM), for the others: at the top dose activity change, negative = inhibition, hits mostly inhibitors | actives 0.005% (n = 200,000) | AID 1466, 2008;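 also: potency is read from the fitted curve at half-maximal effect; plate controls were uninhibited enzyme wells for no effect and no-enzyme background for full effect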
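Endpoint fluorogenic read: 20 min room-temperature reaction of 4 nM human alpha-glucosidase with 400 uM 4-methylumbelliferyl-alpha-D-pyranoside, pH 5.0, quenched with 1M NaOH/1M glycine pH 10. AC50 from Hill modeling.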
* = called active by the depositor; ? = inconclusive; · = no result shown; ! = not confirmed by another sample; [ ] = another dose, or the depositor's remark. Calls follow the shape of the dose curve; as a rule, active = well fitted curve in the direction sought with a large enough effect; inconclusive = small, poorly fitted or top-dose-only effect, or another doubt; inactive = no such curve, though single readings can be large; an effect the other way counts as inactive or inconclusive.

SMILES	GAA glycogen	GLA inh pH 4.5	aGal spleen mod	N370S GC	GAA spleen mod	GAA inhib
COc1ccc2nc(NNC(=O)COc3ccccc3)sc2c1	5µM*	7	4%	22%	2%	-1%
CN1C(=O)N(C)C2=NNC=NC2(O)C1=O (configuration not stated)	·	-1	-6%	5%	3%	·
O=C(OCCN=C1NS(=O)(=O)c2ccccc21)C1CC(=O)N(c2ccc3ccccc3c2)C1 (configuration not stated)	-2%	-3	3%	3.5µM*	-5%	?
COc1ccc(-c2nc3cnccn3c2Nc2ccc(C)cc2)cc1	7.1µM*	-8	5%	?	-22%	2%
CC(C)c1ccc(NC(=S)Nc2cccc3ccccc23)cc1	40µM*	·	·	-13%	·	·
c1ccc(CNc2nc(-c3cccs3)nc3ccccc23)cc1	7%	-6	-5%	0.5µM*	-3%	-3%
O=C1CC(Nc2ccc(N3CCOCC3)cc2)C(=O)N1Cc1ccccc1 (configuration not stated)	13µM*	-10	5%	-8%	0%	-5%
Oc1ccc(/C=N/Nc2cc(N3CCCC3)nc(N3CCCC3)n2)cc1	25µM*	-2	-3%	-17%	-10%	-11%
Cc1ccc(-c2nc3ccccn3c2Nc2ccc3c(c2)OCCO3)o1	4.5µM*	·	·	·	·	·
Cc1ccc(-c2nc3cnccn3c2Nc2ccc3c(c2)OCO3)o1	7.9µM*	?	-8%	0%	-6%	?
CC1CC=CC2C1C(=O)N(Cc1ccccc1)C2c1ccc(-c2ccc(N(C)C)cc2)cc1F (configuration not stated)	·	·	1%	-6%	-4%	·
Cc1ccc(N(CC(=O)NCCc2ccccc2)S(=O)(=O)N(C)C)cc1	10%[76.3 µM]	·	·	·	·	·
c1cncc(-c2nccc(NCc3cccs3)n2)c1	·	·	-5%	-26%	5%	·
Oc1ccccc1Nc1nc(NCc2ccccc2)c2ccccc2n1	7.1µM*	-9	3%	11µM*	-1%	-13%
CCC1(c2ccc(O)cc2)NC(=O)N(C)C1=O (configuration not stated)	·	·	-6%	-3%	-1%	·
COc1cc(C(Nc2ccccn2)c2ccc3ccc(C)nc3c2O)cc(OC)c1O (configuration not stated)	18µM*	-3	-1%	-6%	1%	3%
Fc1ccccc1-c1nc(NCc2ccccc2)c2ccccc2n1	-12%	-18	5%	13µM*	-17%	·
COc1ccc(CCNC(=O)C2CCCN(c3nc4c(C)cc(C)cc4s3)C2)cc1OC (configuration not stated)	14%[76.3 µM]	·	·	·	·	·
COc1ccc(N2Nc3n[nH]c(N)c3N2)cc1	25µM*	-6	-7%	-24%	?	-11%
CS[C@@H]1SC[C@H]2C(=O)N(C)C(C(C)C)C(=O)OC[C@@H](NC(=O)c3cnc4ccccc4n3)C(=O)N[C@@H](C)C(=O)N(C)[C@H]1C(=O)N(C)C(C(C)C)C(=O)OC[C@@H](NC(=O)c1cnc3ccccc3n1)C(=O)N[C@@H](C)C(=O)N2C (some centres not stated)	·	·	1%	3%	10%	·
C=CCn1c(-c2csc(-c3ccccc3)n2)n[nH]c1=S	-7%	2	7%	4%	6%	-2%
Cc1cc(-c2ccc(N=Nc3cc(S(=O)(=O)O)c4ccccc4c3N)c(C)c2)ccc1N=Nc1cc(S(=O)(=O)O)c2ccccc2c1N	·	·	-7%	?	-12%	·
O=C(CSc1nncs1)NCCCc1ccccc1	10µM*	-5	-3%	2%	3%	?
Cc1c(NC(=S)N/N=C/c2ccc(O)cc2)c(=O)n(-c2ccccc2)n1C	7µM*	-8	-5%	9%	-18%	?
S=C(Nc1ccc(Oc2ccccc2)cc1)N(CCCN1CCOCC1)Cc1ccccn1	-5%	-5	9%	10µM*	5%	0%
SMILES	GAA glycogen	GLA inh pH 4.5	aGal spleen mod	N370S GC	GAA spleen mod	GAA inhib
COc1ccccc1N1CCN(CCCCN2C(=O)c3ccccc3C2=O)CC1	·	1	10µM*!	5%	3%	·
CC1Sc2ccc(S(=O)(=O)CCC(=O)Nc3cc(F)ccc3F)cc2NC1=O (configuration not stated)	·	·	·	10µM*	·	·
Cc1ccc(-c2nnc(Nc3ccc(O)cc3)c3ccccc23)cc1S(=O)(=O)N1CCN(C)CC1	16µM*	·	·	·	·	·
COc1cc(NC(=O)CN(c2cc(C)cc(C)c2)S(=O)(=O)c2c(C)[nH]c(=O)[nH]c2=O)cc(OC)c1	-7%[76.3 µM]	·	·	?	·	·
COc1ccccc1CNc1ncnc2ccc(-c3cccc(NS(C)(=O)=O)c3)cc12	·	·	-5%	-14%	-3%	·
N#C/C(=C/c1cn(-c2ccccc2)nc1-c1cccc(OCc2ccc(F)cc2)c1)C(=O)NCCCn1ccnc1	3%	-9	-12%	16µM*	-15%	-7%
CCOC(=O)/C=C/CCC/C=C/C(=O)c1ccccc1	·	-2	-6%	-11%	-7%	·
COCCCNC(=S)N/N=C/c1ccc(O)cc1	32µM*	-1	12%	-18%	11%	-1%
COC(=O)c1ccc(O)c(Sc2cc(C(=O)OC)ccc2O)c1	-16%	-4	1%	0%	-13%	-7%
Nc1ccc(N2CCOCC2)c2nonc12	7µM*	2	1%	-7%	-10%	1%
CCOC(=O)c1c(C)[nH]c(C=Nc2ccccc2)c1O	4%	-8	3%	-11%	0%	1%
